Measured values as given in PubChem BioAssay (EPA / NIEHS).
Calls of active or inactive are those of the source. Rule for the calls: active = hit-call score of the fitted dose curve at least 0.9, where 1 is the maximum; inactive = score below 0.9.

What was measured:
Conditions in all cases: mRNA level, 48 h; actives raise or lower the signal
[1] = read-out: 3-Hydroxy-3-Methylglutaryl-CoA Synthase 2 (HMGCS2), HMGCS2 (gene 3158); test: LTEA_HepaRG_HMGCS2: Life Technologies and Expression Analysis (LTEA) Assay for 3-Hydroxy-3-Methylglutaryl-CoA Synthase 2 (HMGCS2) using HepaRG (AID 2283504)
Outline: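 Human HepaRG cells in serum-free induction medium were exposed in duplicate for 48 h to 8-point half-log series from 100 uM top in 0.5% DMSO. HMGCS2 mRNA measured by TaqMan qRT-PCR, normalised to ACTB, GAPDH, POLR2A; bidirectional fit versus DMSO.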

HGF (gene 3082) = test: LTEA_HepaRG_HGF: Life Technologies and Expression Analysis (LTEA) Assay for Hepatocyte Growth Facto (HGF) using HepaRG (AID 2283505)
Outline: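 Differentiated HepaRG cells in serum-free induction medium exposed 48 h in duplicate, 8 half-log concentrations from 100 uM in 0.5% DMSO. HGF mRNA by qRT-PCR, normalised to ACTB, GAPDH, POLR2A; bidirectional fitting.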

[2] = read-out: Insulin Like Growth Factor 1 (IGF1), IGF1 (gene 3479); test: LTEA_HepaRG_IGF1: Life Technologies and Expression Analysis (LTEA) Assay for Insulin Like Growth Factor 1 (IGF1) using HepaRG (AID 2283506)
Outline: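 Using human HepaRG liver cells, IGF1 transcript induction or suppression is measured 48 h after dosing across eight concentrations capped at 100 uM. Values derive from bidirectional concentration-response fitting with DMSO as baseline.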

[3] = read-out: Intercellular Adhesion Molecule 1 (ICAM1), ICAM1 (gene 3383); test: LTEA_HepaRG_ICAM1: Life Technologies and Expression Analysis (LTEA) Assay for Intercellular Adhesion Molecule 1 (ICAM1) using HepaRG (AID 2283507)
Outline: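 Differentiated human HepaRG cells in serum-free induction medium exposed 48 h in duplicate to 8 half-log concentrations (top 100 uM, 0.5% DMSO). ICAM1 mRNA quantified by TaqMan qRT-PCR, normalized to ACTB, GAPDH and POLR2A; bidirectional fitting versus DMSO.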

[4] = read-out: Insulin-like growth factor-binding protein 1 (IGFBP1), IGFBP1 (gene 3484); test: LTEA_HepaRG_IGFBP1: Life Technologies and Expression Analysis (LTEA) Assay for Insulin-like growth factor-binding protein 1 (IGFBP1) using HepaRG (AID 2283508)
Outline: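 HepaRG cells, plated 48 h then switched to serum-free induction medium, exposed in duplicate for 48 h to 8-point half-log series from 100 uM in 0.5% DMSO. mRNA measured by qRT-PCR, normalized to ACTB/GAPDH/POLR2A; bidirectional fit versus DMSO.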

[5] = read-out: Interleukin 6 (IL6), IL6 (gene 3569); test: LTEA_HepaRG_IL6: Life Technologies and Expression Analysis (LTEA) Assay for Interleukin 6 (IL6) using HepaRG (AID 2283509)
Outline: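 HepaRG, ~100,000 cells/well, 48 h pre-culture; serum-free induction medium; cmpd 8-pt half-log from 100 uM, 0.5% DMSO, duplicate, 48 h. Lysis in RLT, TaqMan qRT-PCR; gain or loss vs DMSO.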

[6] = read-out: Interleukin 6 Receptor (IL6R), IL6R (gene 3570); test: LTEA_HepaRG_IL6R: Life Technologies and Expression Analysis (LTEA) Assay for Interleukin 6 Receptor (IL6R) using HepaRG (AID 2283510);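 for AC50: TaqMan qRT-PCR signal normalized to ACTB GAPDH and POLR2A housekeeping genes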
Outline: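 Concentration-response in human liver HepaRG cells: eight concentrations from 100 uM downward by half-logs, 48 h exposure, 0.5% DMSO vehicle. IL6R mRNA change measured by qRT-PCR and fitted in both directions relative to vehicle.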

[7] = read-out: Potassium channel subfamily K member 1 (KCNK1), KCNK1 (gene 3775); test: LTEA_HepaRG_KCNK1: Life Technologies and Expression Analysis (LTEA) Assay for Potassium channel subfamily K member 1 (KCNK1) using HepaRG (AID 2283511)
Outline: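 Gain or loss of KCNK1 mRNA is the read-out, quantified by qRT-PCR against three housekeeping genes after 48 h chemical treatment of human HepaRG liver cells. Concentrations ran from 100 uM downward in half-log steps, vehicle 0.5% DMSO.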

[8] = read-out: Keratin 19 (KRT19), KRT19 (gene 3880); test: LTEA_HepaRG_KRT19: Life Technologies and Expression Analysis (LTEA) Assay for Keratin 19 (KRT19) using HepaRG (AID 2283512)
Outline: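 Differentiated HepaRG cells in serum-free induction medium, exposed 48 h in duplicate to 8 half-log concentrations up to 100 uM in 0.5% DMSO. KRT19 mRNA by qRT-PCR, normalized to ACTB, GAPDH, POLR2A; bidirectional fit vs DMSO.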

[9] = read-out: JUN Transcription Factor, JUN (gene 3725); test: LTEA_HepaRG_JUN: Life Technologies and Expression Analysis (LTEA) Assay for JUN Transcription Factor using HepaRG (AID 2283513)
Outline: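 Human HepaRG liver cells receive test chemicals in 0.5% DMSO for 48 h across an eight-point range topping at 100 uM. Expression changes in JUN are scored in both directions against the DMSO vehicle.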

[10] = read-out: Lipase C (LIPC), LIPC (gene 3990); test: LTEA_HepaRG_LIPC: Life Technologies and Expression Analysis (LTEA) Assay for Lipase C (LIPC) using HepaRG (AID 2283514)
Outline: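 Read-out is LIPC transcript level by TaqMan qRT-PCR, normalized to three housekeeping genes, after 48 h chemical treatment of human HepaRG liver cells. Curves span eight concentrations topping at 100 uM; activity in either direction scored relative to 0.5% DMSO.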

[11] = read-out: Lipoprotein lipase (LPL), LPL (gene 4023); test: LTEA_HepaRG_LPL: Life Technologies and Expression Analysis (LTEA) Assay for Lipoprotein lipase (LPL) using HepaRG (AID 2283515)
Outline: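 Read-out is LPL transcript level by qRT-PCR, normalized to three housekeeping genes and fitted bidirectionally against the DMSO control. Human HepaRG cells received chemicals for 48 h at up to 100 uM.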

[12] = read-out: MicroRNA 122 (MIR122), gene 406906; test: LTEA_HepaRG_MIR122: Life Technologies and Expression Analysis (LTEA) Assay for MicroRNA 122 (MIR122) using HepaRG (AID 2283516); note: the transcript read is the microRNA miR-122
Outline: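 HepaRG, 48 h exposure, 8-pt half-log from 100 uM, 0.5% DMSO; TaqMan qRT-PCR; bidirectional fit vs DMSO.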

[13] = read-out: matrix metalloproteinase-10 (MMP10), MMP10 (gene 4319); test: LTEA_HepaRG_MMP10: Life Technologies and Expression Analysis (LTEA) Assay for matrix metalloproteinase-10 (MMP10) using HepaRG (AID 2283517)
Outline: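 Gain or loss of MMP10 mRNA is fitted relative to the 0.5% DMSO vehicle. The human hepatic line HepaRG receives a 48-hour serum-free exposure, in duplicate, with a maximum concentration of 100 uM.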

MYC, MYC (gene 4609) = test: LTEA_HepaRG_MYC: Life Technologies and Expression Analysis (LTEA) Assay for MYC using HepaRG (AID 2283518)
Outline: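 Differentiated HepaRG cells exposed 48 h in serum-free induction medium to 8 concentrations (top 100 uM, half-log steps; 0.5% DMSO), duplicate. MYC mRNA measured by Fluidigm qRT-PCR, normalized to ACTB, GAPDH, POLR2A; bidirectional fit versus DMSO.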

[14] = read-out: matrix metalloproteinase-3 (MMP3), MMP3 (gene 4314); test: LTEA_HepaRG_MMP3: Life Technologies and Expression Analysis (LTEA) Assay for matrix metalloproteinase-3 (MMP3) using HepaRG (AID 2283519)
Outline: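 HepaRG, human; 48 h dosing, 8 conc. (max 100 uM, half-log), duplicate, 0.5% DMSO. Readout: MMP3 transcript by Fluidigm TaqMan qRT-PCR, ACTB/GAPDH/POLR2A-normalised. Gain or loss fitted vs DMSO.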

[15] = read-out: Paternally Expressed 10 (PEG10), PEG10 (gene 23089); test: LTEA_HepaRG_PEG10: Life Technologies and Expression Analysis (LTEA) Assay for Paternally Expressed 10 (PEG10) using HepaRG (AID 2283520);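 for AC50: PEG10 transcript by qRT-PCR normalised to ACTB GAPDH and POLR2A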
Outline: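 Chemicals tested on HepaRG cells for 48 h, highest concentration 100 uM. PEG10 expression assessed by qRT-PCR relative to DMSO control.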

[16] = read-out: Nuclear factor NF-kappa-B p105 subunit (Homo sapiens) (UniProt P19838); test: LTEA_HepaRG_NFKB1: Life Technologies and Expression Analysis (LTEA) Assay for Nuclear Factor Kappa B Subunit 1 (NFKB1) using HepaRG (AID 2283521)
Outline: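 Differentiated human HepaRG cells in serum-free induction medium with 0.5% DMSO were exposed for 48 h to eight half-log concentrations, top 100 uM, in duplicate. NFKB1 mRNA measured by Fluidigm TaqMan qRT-PCR, normalised to ACTB, GAPDH and POLR2A; bidirectional fit versus DMSO.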

[17] = read-out: Protein phosphatase 2A (PPP2R4), PTPA (gene 5524); test: LTEA_HepaRG_PPP2R4: Life Technologies and Expression Analysis (LTEA) Assay for Protein phosphatase 2A (PPP2R4) using HepaRG (AID 2283522)
Outline: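 Gene-expression endpoint in HepaRG hepatic cells: 48 h treatment across eight half-log concentrations up to 100 uM in 0.5% DMSO. PPP2R4 mRNA by qRT-PCR, normalized to three endogenous control genes.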

[18] = read-out: Phosphatase and tensin (PTEN), PTEN (gene 5728); test: LTEA_HepaRG_PTEN: Life Technologies and Expression Analysis (LTEA) Assay for Phosphatase and tensin (PTEN) using HepaRG (AID 2283523)
Outline: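 Read-out is PTEN transcript level by multiplexed TaqMan qRT-PCR after 48 h chemical treatment of human HepaRG cultures in serum-free induction medium. Concentrations spanned 100 uM downward in half-log steps, 0.5% DMSO throughout; activity fitted in both directions against vehicle.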

Measured: AC50

Sequence of Nuclear factor NF-kappa-B p105 subunit (Homo sapiens) (P19838 whole entry, looked up): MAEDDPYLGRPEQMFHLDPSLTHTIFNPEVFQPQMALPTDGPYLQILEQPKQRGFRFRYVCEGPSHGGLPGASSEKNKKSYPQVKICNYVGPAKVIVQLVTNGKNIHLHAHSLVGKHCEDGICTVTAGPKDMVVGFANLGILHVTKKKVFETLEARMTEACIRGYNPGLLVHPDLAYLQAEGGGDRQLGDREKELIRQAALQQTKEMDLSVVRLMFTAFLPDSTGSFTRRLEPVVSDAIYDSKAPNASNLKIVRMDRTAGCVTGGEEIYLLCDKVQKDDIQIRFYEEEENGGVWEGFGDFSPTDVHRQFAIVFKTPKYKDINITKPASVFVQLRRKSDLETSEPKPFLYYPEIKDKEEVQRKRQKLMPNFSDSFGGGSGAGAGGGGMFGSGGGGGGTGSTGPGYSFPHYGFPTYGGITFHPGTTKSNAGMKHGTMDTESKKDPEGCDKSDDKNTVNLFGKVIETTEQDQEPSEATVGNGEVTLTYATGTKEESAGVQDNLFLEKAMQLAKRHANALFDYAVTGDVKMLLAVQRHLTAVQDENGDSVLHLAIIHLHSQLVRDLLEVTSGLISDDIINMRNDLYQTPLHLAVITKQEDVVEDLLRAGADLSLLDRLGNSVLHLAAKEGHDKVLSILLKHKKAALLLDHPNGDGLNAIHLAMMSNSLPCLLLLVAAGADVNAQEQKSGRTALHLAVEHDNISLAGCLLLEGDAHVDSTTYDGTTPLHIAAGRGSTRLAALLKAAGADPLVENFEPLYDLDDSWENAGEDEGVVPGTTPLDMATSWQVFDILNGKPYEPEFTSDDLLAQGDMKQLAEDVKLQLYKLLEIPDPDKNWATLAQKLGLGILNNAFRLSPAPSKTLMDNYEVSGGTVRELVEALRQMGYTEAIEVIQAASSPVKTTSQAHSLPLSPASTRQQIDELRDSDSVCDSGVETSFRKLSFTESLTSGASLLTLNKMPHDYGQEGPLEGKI

CCCCN1C(=O)[C@@H]([C@H](O)C2CCCCC2)NC(=O)C12CCN(Cc1ccc(Oc3ccc(C(=O)O)cc3)cc1)CC2
inactive: [8] | [9] | [16]
active: [1] 5.05 µM | HGF (gene 3082) 9.25 µM | [2] 9.61 µM | [3] 2.32 µM | [4] 2.45 µM | [5] 2.99 µM | [6] 2.65 µM | [7] 391 nM | [10] 3.67 µM | [11] 1.71 µM | [12] 3.52 µM | [13] 11.9 µM | MYC, MYC (gene 4609) 7.67 µM | [14] 0.267 µM | [15] 1.01 µM | [17] 3.88 µM | [18] 2.98 µM

O=S(=O)(O)c1ccc(N=Nc2c(O)ccc3cc(S(=O)(=O)O)ccc23)cc1
inactive: all assays above

O=C(NO)C1(NS(=O)(=O)c2ccc(Oc3ccc(F)cc3)cc2)CCOCC1
active: [1] 83.3 µM | [2] 50 µM | [8] 71.4 µM | [11] 76.6 µM | MYC, MYC (gene 4609) 78.5 µM | [15] 68.4 µM
inactive: all other assays above

CCCCCCCC/C=C\CCCCCCCC(=O)OC[C@@H](O)[C@H]1OC[C@H](O)[C@H]1O
inactive: all assays above

NC(=O)N1c2ccccc2C=Cc2ccccc21
inactive: all assays above

CCCCCOC(C)=O
inactive: all assays above

CCc1ccc(O)c(C(C)(C)C)c1
inactive: all assays above

Cc1nc(-c2ccccn2)ncc1C(=O)Nn1cc(C)c2cc(F)ccc21
active: [1] 66.8 µM | HGF (gene 3082) 65.1 µM | [10] 50 µM | [12] 50 µM | [15] 34.2 µM
inactive: all other assays above

c1ccc2cc3ccccc3cc2c1
inactive: all assays above

C=CCc1cc(S(=O)(=O)c2ccc(O)c(CC=C)c2)ccc1O
inactive: [3] | [7] | [9] | [16] | [17]
active: [1] 86.3 µM | HGF (gene 3082) 79.5 µM | [2] 83.5 µM | [4] 79.6 µM | [5] 93.2 µM | [6] 75.9 µM | [8] 50 µM | [10] 84.9 µM | [11] 93.4 µM | [12] 82 µM | [13] 93.2 µM | MYC, MYC (gene 4609) 90 µM | [14] 92.2 µM | [15] 71 µM | [18] 50 µM

CC(=O)c1ccccc1
inactive: all assays above

O=C(O)c1ccc2c(c1)nc(C(=O)NC1CCN(C3CC3)CC1)n2Cc1cc(-c2ccc(Cl)s2)on1
inactive: all assays above

CCCCC(CC)C(=O)OCCOCCOCCOC(=O)C(CC)CCCC (stereo not given)
inactive: all assays above
